Screening results from PubChem.
Pf apPOL block – Pf-apPOL DNA polymerase inhibition; AID 1794808; Recombinant Pf-apPOL, molecular beacon fluorescence, 1.5 h; 210,000 compounds, 0.25% hits; inhibition, % at 10 µM
mHTT-CaM PPI inh – disrupts binding of mutant huntingtin to calmodulin. P42858. AlphaScreen His-mHTT/GST-CaM binding, luminescence. inhibition, % at 15 µM. 190,000 compounds, 3.6% hits
Large screens that a line does not name were inactive; ! = not confirmed by another sample. This is a sample that favours compounds with a hit; in the whole collection about 3.5% have one here. No stated cut-off is given here; in the data, active means inhibition above about 50%; inactive means the rest.

CCNC(=O)c1csc(COc2ccc(C)c(C)c2)n1	none
COCc1cc(C(C)(C)C)c(O)c(O)c1C(C)(C)C	mHTT-CaM PPI inh 62
CN(CC(=O)Nc1ccccc1F)S(=O)(=O)c1ccc2[nH]c3c(c2c1)CCCC3	none
CCOc1ccc(C(=O)N2CC(=O)Nc3ccc(C)cc3C2c2ccc(F)cc2)cc1OCC (stereo not drawn)	mHTT-CaM PPI inh 65
COc1cc(CN2CCN(c3cc(C)ccc3C)CC2)cc(OC)c1OC	none
COc1ccccc1NS(=O)(=O)c1cccc(C(=O)Nc2cccc([N+](=O)[O-])c2)c1	none
CCOC(=O)c1c(Nc2ccccc2F)sc(C(=O)c2ccc(Cl)cc2)c1N	none (no result: mHTT-CaM PPI inh)
CN(CC(=O)N1CCN(Cc2ccccc2)CC1)S(=O)(=O)c1ccc(Cl)cc1	Pf apPOL block 97
COc1ccc(NC(=O)C(C)Oc2ccccc2)cc1OC (stereo not drawn)	none
COc1cccc(NS(=O)(=O)c2ccc3c(c2)CC(C)N3C(C)=O)c1 (stereo not drawn)	none
O=C(Nc1nnc(COc2ccccc2)o1)c1cc(Cl)sc1Cl	mHTT-CaM PPI inh 56
COc1ccccc1NC1=CC(=NS(=O)(=O)c2ccc(C)cc2)c2ccccc2C1=O	mHTT-CaM PPI inh 93
Cc1nn(Cc2ccc(Cl)c(Cl)c2)c(C)c1NC(=O)c1noc2c1CCCC2	mHTT-CaM PPI inh 100.1
CC1=C(C#N)C(=O)N(C)C(=O)/C1=C\c1ccc(-c2ccc(Br)cc2C(=O)O)o1	none
CCc1ccc(N(CC(=O)N2CCCC2)S(=O)(=O)c2ccccc2)cc1	none
Cc1cc(O)c(N=Cc2cc3c(cc2[N+](=O)[O-])OCO3)cc1C	mHTT-CaM PPI inh 70.0
COc1ccc(C2CCCN2C(=O)NC2CCCC2)cc1 (stereo not drawn)	none
CC(C)c1ccc(CNC(=O)c2cc3ccncc3n2C)cc1	none
Cc1ccc(C(=O)Nc2c3c(nn2-c2ccc([N+](=O)[O-])cc2)CS(=O)(=O)C3)cc1C	none
NNc1ncnc2ccccc12	mHTT-CaM PPI inh 100 (no result: Pf apPOL block)
O=[N+]([O-])c1cc(C(F)(F)F)cc([N+](=O)[O-])c1Sc1nc2ccccc2[nH]1	mHTT-CaM PPI inh 99
O=C1NC(=O)N2CSCC12 (stereo not drawn)	none (no result: mHTT-CaM PPI inh)
COc1ccc(S(=O)(=O)N=C2C=CC(=O)c3ccccc32)cc1	mHTT-CaM PPI inh 98
COC(=O)Oc1c(Br)cc2oc(=O)sc2c1[N+](=O)[O-]	mHTT-CaM PPI inh 86
O=C(Cn1[nH]c2c(cnc3ccc(Cl)cc32)c1=O)Nc1cccc(F)c1	mHTT-CaM PPI inh 90.0
CN(CC(=O)N1CCc2ccccc21)S(=O)(=O)c1ccc2[nH]c3c(c2c1)CCCC3	none
O=C(CSc1nnc(-c2ccco2)c(-c2ccco2)n1)Nc1ccc2c(c1)OCO2	mHTT-CaM PPI inh 75.0
COc1ccc(C=C2Oc3cc(C)cc(O)c3C2=O)cc1OC	none
O=C1Nc2ccccc2C1=Cc1cc(F)cc2c1OCOC2	none (no result: mHTT-CaM PPI inh)
COc1ccc(CN2CCc3nc(N4CCN(c5ccc(F)cc5)CC4)ncc3C2)cc1	none
CCC(=O)Nc1cccc(-c2noc(C3CCN(C(=O)CCC4CCCC4)CC3)n2)c1	none
CCc1ccc2c(c1)C1(NN=C(c3ccc(C)cc3)S1)C(=O)N2 (stereo not drawn)	mHTT-CaM PPI inh 99.8
CCCN1C(=O)/C(=C\c2nc3ccccc3c(=O)n2CC)c2ccccc21	none
COc1cc([N+](=O)[O-])ccc1NC(=O)c1ccc(C(C)(C)C)cc1	none
Cc1ccc(S(=O)(=O)CCCC(=O)Nc2ccc3sc(C)nc3c2)cc1	none
COc1ccc(C(=O)Nc2nnc(C3CC(=O)N(c4ccc(F)cc4)C3)o2)cc1OC (stereo not drawn)	mHTT-CaM PPI inh 54.2
CC(C)C1C(=O)N(Cc2cn(CC3CCCCC3)nn2)CCS(=O)(=O)N1Cc1ccc(-c2ccccc2)cc1 (stereo not drawn)	none
CCOc1ccccc1NC(=O)c1c(NCc2ccccn2)sc2c1CCC2	mHTT-CaM PPI inh 58
O=S(=O)(O)c1cc(Br)ccc1I	none (no result: mHTT-CaM PPI inh)
Cc1cccc(C(=O)N2N=C(C(F)(F)F)CC2(O)c2ccc(Br)cc2)c1 (stereo not drawn)	mHTT-CaM PPI inh 72
CCOc1ccc2nc(C)cc(Nc3ccc(N4CCOCC4)cc3)c2c1	none
O=C(O)COCC(=O)Nc1ccccn1	none (no result: mHTT-CaM PPI inh)
CCOc1ccccc1NC(=O)c1c(NCc2sccc2C)sc2c1CCC2	none
Cc1nc2c(C(=O)O)c[nH]n2c(=O)c1Cc1ccc(F)cc1Cl	none
CC(NC(=O)CC1Sc2ccccc2NC1=O)C(C)(C)C (stereo not drawn)	none
COc1ccc2c(c1)C(C)=CC(C)(C)N2C(=O)C(C)N1C(=O)c2ccccc2C1=O (stereo not drawn)	none
COc1ccc(NC(=O)C2=C(C)Nc3ncnn3C2c2ccccc2[N+](=O)[O-])cc1 (stereo not drawn)	none
CCOC(=O)C1CCN(c2nc(-c3cccc(C)c3)nnc2C)CC1	mHTT-CaM PPI inh 58
CCOc1ccc(-n2ccn3cc(-c4cc(C)ccc4C)nc3c2=O)cc1	none
COc1cccc(C2C3=C(Nc4ncnn42)c2ccccc2OC3c2ccccc2Cl)c1 (stereo not drawn)	mHTT-CaM PPI inh 58.0
CC(C)CCNC(=O)c1cccc(N2CCNC(c3ccccc3)C2)n1 (stereo not drawn)	none
CCCCOc1ccc(/C=c2\sc3nc(-c4cccnc4)nn3c2=O)cc1OCC	none
CC(C)C(=O)NC1CCc2[nH]c3ccc(Br)cc3c2C1 (stereo not drawn)	mHTT-CaM PPI inh 53
Cc1ccc(S(=O)(=O)N2CCC(=O)N([C@H](COCc3cccc(C(F)(F)F)c3)Cc3ccccc3)CC2)cc1	none
CSc1ccccc1CN1CCC(CNC(=O)c2ccco2)CC1	none
Cc1ccc(NC(=O)NC2CCN(c3cc(C)cc(C)c3)C2=O)cc1 (stereo not drawn)	none
CCc1nnc(NC(=O)c2ccc(S(=O)(=O)N(C)C)cc2)s1	none
CC1CCN(c2ncc3c(n2)CCC(C(=O)NCc2ccc(N4CCOCC4)cc2)C3)CC1 (stereo not drawn)	none
CC1=NN(c2ccc(C(=O)O)cc2)C(=O)/C1=C/c1ccc(N(C)C)cc1	none
Cc1ccc(-c2cc(C(=O)N3CCN(c4ccc(F)cc4)CC3)ccn2)s1	mHTT-CaM PPI inh 74
O=C(NCc1ccccc1)N1CCCC1c1ccccc1F (stereo not drawn)	none
O=C(CSc1nnc(-c2ccco2)n1-c1ccccc1)Nc1ccccc1	none
Cc1noc(C2CCCCN2Cc2nc3ccccc3[nH]2)n1 (stereo not drawn)	none
COc1ccc(S(=O)(=O)CCC(=O)NCc2ccc3c(c2)OCO3)cc1	none
O=C(Nc1c2c(nn1-c1ccc([N+](=O)[O-])cc1)CSC2)c1cccc(C(F)(F)F)c1	mHTT-CaM PPI inh 57.0
CC(C)C1C(=O)N(Cc2cn(CCC3OCCO3)nn2)CCS(=O)(=O)N1Cc1ccc(-c2cccc(CO)c2)cc1 (stereo not drawn)	none
COc1ccc(C2Sc3ccccc3NC3=C2C(=O)c2ccccc23)cc1OC (stereo not drawn)	mHTT-CaM PPI inh 69
COc1ccc(OC)c(NC(=O)c2c(NC(=O)CCC(=O)O)sc3c2CCCCC3)c1	mHTT-CaM PPI inh 54
CC(C)c1ccc(S(=O)(=O)N2CCC(CN3CCCCC3)CC2)cc1	none
